Test results published in the supplement of paper PMC6555819.

The sequences below were run on PXR homodimer (NR concentration 270 nM) (assay: PBM binding z-score (relative to random genomic background probes); higher = stronger binding; sequences stand for … in GC…GCGATTGACAGCGTAGAATGAAGG).
How it was run: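 Ligand-free nuclear receptor dimers were applied to custom Agilent 4×180K protein-binding microarrays whose double-stranded probes carried direct-repeat seeds, single-nucleotide variants, half-site ablations and random human genomic background sequences in 34-nt variable regions. Incubation lasted 1 h. Binding z-scores were computed against the random background probes from regression-normalized fluorescence.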

Row | Sequence | PBM binding z-score
1 | ACGGACAGGTGAGTGAAGGTAACTCAGCTGGACG | -0.376
2 | ATCTCTAGGTAACCAAGTTCAGTGGATGCCGAAC | 1.5
3 | CCTAGCAGGCCAATCTGGGGCACTCAAGGCTTGA | -1.01
4 | CGTCCAAGGACAAAGGTCAGTGAAGAGATGACGG | 0.71
5 | GATACAGGGTCAAGGCTAGAGTACGCGTATTGAT | 0.503
6 | AATACAGGGTCTTCGTAGGCCAGAGTACGCACAG | -0.304
7 | CCTACTGGGCCAAGGTCATGGATCAGTCAAAGCA | 0.388
8 | GGAACGCGGGCAAAGTTGATAGCATCTGTCGACG | -0.509
9 | ACTATTAGTTGAGACGATGGCAACCGATAGGTTG | -0.102
10 | CAGCCTATGTCAGGGCCAGTATAGGAGGAACGTT | -0.46
11 | CCGACTGGGGCTAGGTTACCATAACGCACAGCCA | -0.572
12 | CGAACTAGGTCATTGACAGGACTGTGAATAGTAA | 0.155
13 | CGAACGAGGGCCTGAGTTGATAGCAAATGCCGAT | -0.641
14 | GCTAGTAGGCCATTTGGGTCACTCAATGACGGGC | -0.242
15 | GCTGCTAGGTGAGGTTGGTCAGCTAACGGGTACG | -0.63
16 | ATACCAGGGTGATCGTGAGGTCGTTGATACTAAC | 1.47
17 | GCTAGCAGGCCATTTGGGTGACTCAATGACGGGC | -0.793
18 | GCTGCTAGGTCAGGTTGGTCAGCAAACGGGTACG | -0.684
